High-throughput results deposited in PubChem by National Center for Advancing Translational Sciences (NCATS).
DT40 TDP1 no CPT: qHTS for Inhibitors of human tyrosyl-DNA phosphodiesterase 1 (TDP1): qHTS in cells in absence of CPT. DT40 Tdp1-/- hTDP1 cells, no CPT, ATP luminescence, 48 h. 420,000 compounds, 15% hits. AID 686978, 2013. Potency, µM (doses to about 46.2 µM), inactives show at the top dose activity change, negative = growth inhibition, hits mostly inhibitors; also: potency is read from the fitted curve at half-maximal effect; nearly all actives have a fitted effect of over 55% in size
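No-CPT arm: Tdp1-/-;hTDP1 DT40 cells (400/well) plus compounds, incubated ≥48 hr at 37 °C. Readout CellTiter-Glo luminescence.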
Six1-Eya2 inh: inhibitors of human Six1/Eya2 interaction; Q15475+O00167; AlphaScreen GST-Six1/His-Eya2 binding, biochemical; stronger effect = lower value; activity change, % (no concentration beside the values); 360,000 compounds, 0.56% hits; AID 651725; in the data active = activity change below about -65%; inconclusive = mostly about -30% to -63%
Target sequence (O00167 whole entry, looked up): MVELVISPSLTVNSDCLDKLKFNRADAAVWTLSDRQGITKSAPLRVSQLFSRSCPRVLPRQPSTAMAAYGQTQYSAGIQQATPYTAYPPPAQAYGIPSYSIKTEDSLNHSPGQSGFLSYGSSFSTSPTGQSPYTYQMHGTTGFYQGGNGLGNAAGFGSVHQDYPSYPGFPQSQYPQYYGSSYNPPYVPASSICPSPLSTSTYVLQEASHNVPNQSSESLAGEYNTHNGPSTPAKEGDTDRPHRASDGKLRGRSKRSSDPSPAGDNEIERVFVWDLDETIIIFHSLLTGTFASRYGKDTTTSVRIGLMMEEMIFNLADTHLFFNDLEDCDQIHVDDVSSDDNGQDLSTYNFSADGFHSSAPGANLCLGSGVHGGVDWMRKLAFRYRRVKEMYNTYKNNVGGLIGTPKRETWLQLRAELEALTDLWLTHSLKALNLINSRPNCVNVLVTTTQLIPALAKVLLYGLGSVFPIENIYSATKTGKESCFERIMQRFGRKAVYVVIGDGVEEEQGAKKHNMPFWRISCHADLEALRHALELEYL
Target sequence (Q15475 whole entry, looked up): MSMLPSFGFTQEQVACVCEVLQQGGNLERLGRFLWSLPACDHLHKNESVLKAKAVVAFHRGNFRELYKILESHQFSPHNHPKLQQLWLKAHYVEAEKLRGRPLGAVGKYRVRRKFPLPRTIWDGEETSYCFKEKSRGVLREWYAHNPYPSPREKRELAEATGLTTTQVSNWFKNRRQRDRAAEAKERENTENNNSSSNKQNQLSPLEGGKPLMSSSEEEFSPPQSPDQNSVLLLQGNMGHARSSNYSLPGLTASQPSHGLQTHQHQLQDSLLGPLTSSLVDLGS
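Six1/Eya2 binding was read as AlphaScreen signal after compounds were pinned into GST-Six1 plus His-tagged Eya2 (5X stock 250/500 nM) in pH 8.0 Tris/NaCl/TCEP buffer, beads added, then incubated 1 h, 37 C, dark.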
TDP1 inh: inhibitors of human tyrosyl-DNA phosphodiesterase TDP1. 350,000 compounds, 0.28% hits. AID 485290. Potency, µM (top dose mostly 130 µM), for the others: top-dose activity change, negative = inhibition, most hits filed as inhibitors. Q9NUW8. recombinant TDP1, AlphaScreen DNA substrate cleavage; also: potency is read from the fitted curve at half-maximal effect; nearly all actives have a fitted effect of over 40% in size
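Here, a 5' biotin and 3' phosphotyrosine-FITC DNA oligonucleotide reports Tdp1 activity: intact substrate bridges AlphaScreen beads, while cleavage leaves a 3' phosphate and drops signal. All incubations at room temperature.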
DT40 TDP1 CPT: DT40-hTDP1 cell growth loss with CPT; chicken DT40 Tdp1-/-;hTDP1 cells + 20 nM CPT, ATP luminescence, 48 h; Potency, µM (titrated, usually from 46.2 µM), without a hit: at the highest dose activity change, negative = growth inhibition, usual class: inhibitors; 420,000 compounds, 12% hits; AID 686979; also: potency is read from the fitted curve at half-maximal effect; nearly all actives have a fitted effect of over 55% in size
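Cell growth measured by CellTiter-Glo luminescence after a minimum 48 h, 37 C compound exposure with 20 nM CPT in Tdp1-knockout DT40 cells stably expressing hTDP1, seeded 400/well; qHTS titration format.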
CtBP-E1A blk: blocks the CtBP interaction with E1A; AlphaScreen GST-E1A/His-CtBP binding, 1536-well; stronger effect = lower value; activity change, % (test concentration not listed); 340,000 compounds, 0.49% hits; AID 651724; in the data active = activity change below about -65%; inconclusive = mostly about -30% to -63%
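Protein mix (5X: 125 nM each GST-E1A, His-CtBP) was incubated with pinned compound 2 h at 37 deg C in dark, in 50 mM Tris pH 8.0 buffer with 300 mM NaCl. Glutathione donor and nickel acceptor beads followed; AlphaScreen signal read after 1 h.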
IL1B secr inh: inhibitors of inflammasome signaling (IL-1 beta secretion) | THP-1 LPS/ATP IL-1B secretion, AlphaLISA, 16 h; stronger effect = lower value | activity change, % at 57.5 µM | 360,000 compounds, 4.7% hits; in the data active = activity change below about -50%; inconclusive = mostly about -30% to -49%
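THP-1 cells pretreated 1 hr with compounds (up to 57.5 uM final), then stimulated with LPS (250 ng/mL final) plus ATP (1.25 mM final); secreted IL-1B measured by AlphaLISA after 16 hr, decreased signal indicating inhibition.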
The depositor's hits bear a star; ? = inconclusive; / = not tested or not shown; [ ] = another dose, or the depositor's remark. The list is not random: actives were taken first. Their share in the collection is about 18%. Unless noted, calls follow the shape of the dose curve; as a rule, active = well fitted curve in the direction sought with a large enough effect; inconclusive = small, poorly fitted or top-dose-only effect, or another doubt; inactive = no such curve, though single readings can be large; an effect the other way counts as inactive or inconclusive. % is scaled to controls: 0 for no effect and ±100 for the full control effect.

SMILES	DT40 TDP1 no CPT	Six1-Eya2 inh	TDP1 inh	DT40 TDP1 CPT	CtBP-E1A blk	IL1B secr inh
CCn1c(C2CC(=O)N(c3ccc(C)c(C)c3)C2)nc2ccccc21 (stereo not drawn)	18µM*	-1	0%	?	0	-16
Cc1cccc2c1NC(=O)/C2=C\C(=O)c1cccs1	4.6µM*	0	5%	4.6µM*	-15	-122*
Cc1ccc(C)c(OCC(=O)N(C)CC(=O)Nc2ccc(Cl)c(C(F)(F)F)c2)c1	?	-3	0%	?	0	-13
Cc1ccc(C)c(N2CCN(C(=O)CCn3c(=O)c4cccn4c4cccnc43)CC2)c1	21µM*	/	8%	?	/	/
CCCNC(=O)CCNC(=O)[C@H](O)C(C)(C)CO	-1%	2	/	1%	6	32
CCC(C)n1c(SCc2ccc(F)cc2Cl)nc2ccsc2c1=O (stereo not drawn)	21µM*	/	2%	18µM*	/	/
COc1ccc(CN2CCC(Oc3ccc(C(=O)N4CCCCC4)cc3)CC2)cc1C	?	-5	-2%[56.1 µM]	?	-15	-53*
COC(=O)[C@@H](NC(=O)O[C@@H]1C(=O)c2ccc(OC)cc2O[C@H]1c1cccc(C(F)(F)F)c1)C(C)C	/	/	6%	/	/	/
Cc1ccc(-n2c(SCC(=O)Nc3cccc(Cl)c3)nc3n[nH]c(C)c3c2=N)cc1	7.3µM*	/	-5%	8.2µM*	/	/
Cc1ccc([N+](=O)[O-])cc1N(CC(=O)Nc1ccc(S(=O)(=O)Nc2cccc(C(F)(F)F)c2)cc1)S(C)(=O)=O	18µM*	5	/	?	-4	-84*
CCOCCCNC(=O)c1cc(-c2ccc(Br)s2)nc2ccccc12	?	9	/	13%	18	26
Cc1ccccc1-c1noc(-c2ccc(NCC3CCCO3)c([N+](=O)[O-])c2)n1 (stereo not drawn)	2.1µM*	/	11%	3.3µM*	/	/
C[C@H](CO)N1C[C@H](C)[C@@H](CN(C)C(=O)CCCN(C)C)OCc2cn(nn2)CCCC1=O	-4%	8	/	7%	5	3
O=C(N/N=C/c1ccccc1O)C(=O)Nc1ccccn1	15µM*	-88*	0%	13µM*	/	68
CC(=O)Nc1ccc2nc(SCCOc3ccccc3)sc2c1	?	/	-1%	-18%	/	/
CSc1cccc(NC(=O)CN(C)S(=O)(=O)c2ccc(F)cc2)c1	-9%	10	2%	?	-2	-8
Cc1cccc(N2CCN(C(=O)NC3CCCCC3)CC2C)c1 (stereo not drawn)	-8%	5	/	-28%	6	-12
CCOc1ccc(Nc2nc(NCCN3CCOCC3)nc(OC)n2)cc1	-22%	0	4%	-6%	-8	-3
COc1ccc(CC(=O)NCC(c2ccc(N(C)C)cc2)N2CCOCC2)cc1OC (stereo not drawn)	?	/	-9%	?	/	/
COc1cc2c(cc1OC)C(COc1ccc3c(C)cc(=O)oc3c1)N(C(=O)Cc1ccccc1)CC2 (stereo not drawn)	?	/	-3%	?	/	/
COc1ccc(/C=N/NC(=O)c2cccc(NC(=O)c3ccccc3Cl)c2)cc1	4.6µM*	-17	0%	3.7µM*	-11	88
CCN=C(NCC)SC1CC(=O)N(c2ccccc2)C1=O (stereo not drawn)	-1%	6	-2%	-3%	0	28
Cc1cc(C)cc(N2C(=O)C=CC2=O)c1	0.82µM*	-3	/	0.73µM*	0	-103*
O=C(Cn1c(=O)n(Cc2ccc3c(c2)OCO3)c(=O)c2oc3ccccc3c21)Nc1ccccc1	-29%	/	8%	-21%	/	/
CC(=O)c1ccc(N2CCN(c3ncnc4c3cnn4-c3cc(Cl)ccc3C)CC2)cc1	5.8µM*	/	3%	2.6µM*	/	/
CC[C@H](C)[C@@H](NC(=O)O[C@@H]1C(=O)c2cc(OC)ccc2O[C@H]1c1ccc(OC)c(Br)c1)C(=O)OC	18µM*	-3	2%	?	-1	?
